{
  "source": "paper PMC5540273",
  "about": "(PLoS ONE, 2017);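 further: KINOMEscan kinase panel screen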",
  "data": [
    {"system": "STK33", "conditions": "concentration: 1 μM, replicates: in singlicate; n = 1", "units": {"%Inh": "%"}, "values": [
      {"smiles": "CN(c1ccc(NC(=O)Nc2cc(C(F)(F)F)ccc2F)cc1)c1ccnc(Nc2ccc(S(N)(=O)=O)cc2)n1", "note": "[GW809893]", "%Inh": 81},
      {"smiles": "Nc1ncnc2c1nc(-c1ccccc1)n2-c1ccccc1", "note": "[SKF-97293]", "%Inh": 16},
      {"smiles": "CN1CCN(CCCNc2nccc(-c3c(-c4ccc(F)cc4)nn4cc(C(F)(F)F)ccc34)n2)CC1", "note": "[GW621581]", "%Inh": 0},
      {"smiles": "O=C(Nc1cccc(-c2nn3ccccc3c2-c2ccnc(Nc3cccc(C(F)(F)F)c3)n2)c1)c1c(F)cccc1F", "note": "[GSK292658]", "%Inh": 4},
      {"smiles": "COc1cc(Nc2nccc(N3CCC(NC(=O)Nc4cccc(C(C)=O)c4)C3)n2)cc(OC)c1OC", "note": "(stereo not shown) [GSK1379753]", "%Inh": 0},
      {"smiles": "Cl.Cl.NCC(C(=O)Nc1cc(Br)c(-c2ccnc3[nH]ccc23)s1)c1ccccc1", "note": "(stereo not shown) [GSK1269851]", "%Inh": 52},
      {"smiles": "COc1ccc(Nc2nccc(NCCNC(=O)c3cc4ccccc4s3)n2)cc1", "note": "[GSK1379896]", "%Inh": 0},
      {"smiles": "Cc1ccc(F)c(C(=O)Nc2cccc(-c3nn4ccccc4c3-c3ccnc(Nc4cccc(F)c4)n3)c2)c1F", "note": "[GSK361061]", "%Inh": 4},
      {"smiles": "Cl.Cl.NCC(NC(=O)c1cc(-c2ccccc2)c(-c2ccnc3[nH]ccc23)s1)c1ccccc1", "note": "(stereo not shown) [GSK1321561]", "%Inh": 100},
      {"smiles": "Cc1cccc(Nc2nc(N[C@H]3CCNC3)ncc2C(N)=O)c1.Cl", "note": "[GSK2197149]", "%Inh": 40},
      {"smiles": "COc1cccc(C2=C(Nc3ccc(Cl)c(C(=O)O)c3)C(=O)NC2=O)c1", "note": "[SB-390769]", "%Inh": 0},
      {"smiles": "O=C(Nc1cccc(-c2nn3ccccc3c2-c2ccnc(Nc3cccc(F)c3)n2)c1)c1c(F)ccc(F)c1Cl", "note": "[GSK357952]", "%Inh": 10},
      {"smiles": "COc1cccc(NC(=O)NC2CCN(c3ccnc(Nc4cc(OC)c(OC)c(OC)c4)n3)C2)c1", "note": "(stereo not shown) [GSK1379763]", "%Inh": 0},
      {"smiles": "O=c1[nH]cc(-c2ccc(N3CCOCC3)cc2)c2sc(-c3cn[nH]c3)cc12", "note": "[GSK2276055]", "%Inh": 0},
      {"smiles": "CC(C)(C)c1ccc2nccc(Nc3cccc(O)c3)c2c1", "note": "[GW856795]", "%Inh": 0},
      {"smiles": "COc1ccc(Nc2nccc(N3CCC(NC(=O)Nc4cccc(OC)c4)C3)n2)cc1", "note": "(stereo not shown) [GSK1379742]", "%Inh": 0},
      {"smiles": "CCS(=O)(=O)c1ccc(OC)c(Nc2nccc(-c3c(-c4cccc(NC(=O)c5c(F)cccc5F)c4)nn4ncccc34)n2)c1", "note": "[GSK326180]", "%Inh": 7},
      {"smiles": "CC(C)c1nc(-c2cccc(NS(=O)(=O)c3c(F)cccc3F)c2F)c(-c2ccnc(Nc3ccc(N4CCOCC4)nc3)n2)s1", "note": "[GSK2008607]", "%Inh": 83},
      {"smiles": "Fc1ccc(-c2ncn(C3CCNCC3)c2-c2ccnc(Oc3ccc(-c4ccccc4)cc3)n2)cc1", "note": "[SB-245391]", "%Inh": 21},
      {"smiles": "O=C(Nc1n[nH]c2cc(-c3ccoc3)ccc12)C1CC1", "note": "[SB-738481]", "%Inh": 0},
      {"smiles": "Nc1ncc(-c2cccnc2)c2scc(-c3ccc4c(c3)CCN4C(=O)Cc3ccccc3)c12", "note": "[GSK683281]", "%Inh": 20},
      {"smiles": "Nc1ncc(-c2ccc3nccc(-c4ccncc4)c3c2)cc1S(=O)(=O)N1CCOCC1", "note": "[GSK1627798]", "%Inh": 0},
      {"smiles": "C[C@@H]1CC[C@@H](C(=O)Nc2ccccc2)CN1c1cc(-c2ccc3c(N)n[nH]c3c2)nc(N)n1", "note": "[GSK2286062]", "%Inh": 0},
      {"smiles": "Cn1cc(-c2ccc3c(c2)CCN3C(=O)Cc2cccc(F)c2)c2c(N)ncnc21", "note": "[GSK2603358]", "%Inh": 0},
      {"smiles": "Cc1ccc(C(=O)N2CC[C@@H](O)C2)cc1-n1c(C)cc(OCc2ccc(F)cc2F)c(Br)c1=O", "%Inh": 2},
      {"smiles": "CN1CCN(Cc2cccc(-c3ccc4c(Nc5ccc(Oc6ccccc6)cc5)ccnc4c3)c2)CC1", "note": "[GW578342]", "%Inh": 13},
      {"smiles": "CN(C)S(=O)(=O)c1cc(-c2ccc3nccc(-c4cccc(S(N)(=O)=O)c4)c3c2)cnc1N", "note": "[GSK1669921]", "%Inh": 3},
      {"smiles": "COc1cc(Nc2nccc(-c3c(-c4cccc(NC(=O)c5c(F)cccc5F)c4)nn4ncccc34)n2)cc(OC)c1OC", "note": "[GSK327238]", "%Inh": 22},
      {"smiles": "COCCOCCOc1cc2ncc3c4ccc(C#N)cc4[nH]c3c2cc1OC", "%Inh": 24},
      {"smiles": "Cc1ccc(C(=O)Nc2ccc(Nc3ccnc4cc(-c5nccs5)ccc34)cc2O)cc1.Cl", "note": "[GW494702]", "%Inh": 9},
      {"smiles": "CC(=O)N1CCN(c2ccc(Nc3nccc(-c4sc(C(C)C)nc4-c4cccc(NS(=O)(=O)c5cccc(Cl)c5)c4)n3)cn2)CC1", "note": "[GSK1660437]", "%Inh": 34},
      {"smiles": "COc1cccc(C(=O)Nc2cccc(Oc3ccc4nc(NC(=O)C5CC5)cn4n3)c2)c1", "%Inh": 10},
      {"smiles": "Cc1cccc(NC(=O)Nc2ccc(Oc3ncnc4ccn(C)c34)cc2)c1", "%Inh": 0},
      {"smiles": "Cc1ccc(S(=O)(=O)Nc2ccc(Nc3nccc(Nc4cccc5[nH]ncc45)n3)cc2)cc1", "note": "[GSK581271]", "%Inh": 0},
      {"smiles": "O=C(Nc1ccccc1F)NC1CCN(c2ccnc(Nc3ccc(F)cc3)n2)CC1", "note": "[GSK1379800]", "%Inh": 0},
      {"smiles": "Nc1n[nH]c2cnc(-c3ccccc3)cc12", "note": "[SB-642124]", "%Inh": 31},
      {"smiles": "c1ccc(-c2n[nH]cc2Nc2ccnc3ccccc23)nc1", "note": "[GW694077]", "%Inh": 6}
    ]}
  ]
}
